Test results from the supplement of paper PMC12067093, “Discovery and optimisation of a covalent ligand for TRIM25 and its application to targeted protein ubiquitination” (Chemical Science, 2025).
About 21,000 targets were measured; listed, in parts, are those with the largest changes and a random draw of the rest.

Compound: CC1Cc2ccccc2N1C(=O)C1CCCN(C1)C(=O)CCl (mixture of isomers) [TRIM25 ligand 11 (diastereomer mixture)]
Experiment: probe-labelled cysteine peptide fold change vs DMSO (competition) (log2 fold change); higher = less target engagement (more negative = stronger competition)
Details: THP-1, incubation time: 4 h
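Also: competitive chemoproteomic profiling in live THP-1 cells with an iodoacetamide desthiobiotin (IA-DTB) probe, comparing probe-labelled peptide intensities in compound-treated cells against DMSO-treated controls.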

Sequence of UniProt Q9Y259 (Q9Y259 whole entry, looked up): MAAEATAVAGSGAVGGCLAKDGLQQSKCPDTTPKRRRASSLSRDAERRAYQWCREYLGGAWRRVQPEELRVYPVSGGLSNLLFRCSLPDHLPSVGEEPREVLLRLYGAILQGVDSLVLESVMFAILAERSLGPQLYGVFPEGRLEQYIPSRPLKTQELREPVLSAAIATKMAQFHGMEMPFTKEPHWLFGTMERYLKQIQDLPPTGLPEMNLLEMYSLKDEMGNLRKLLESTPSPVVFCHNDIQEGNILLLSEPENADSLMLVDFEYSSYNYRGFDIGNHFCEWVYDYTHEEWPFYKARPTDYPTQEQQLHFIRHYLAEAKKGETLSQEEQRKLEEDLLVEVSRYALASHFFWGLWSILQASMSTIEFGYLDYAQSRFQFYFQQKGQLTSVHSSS
Sequence of UniProt Q96JB2 (Q96JB2 whole entry, looked up): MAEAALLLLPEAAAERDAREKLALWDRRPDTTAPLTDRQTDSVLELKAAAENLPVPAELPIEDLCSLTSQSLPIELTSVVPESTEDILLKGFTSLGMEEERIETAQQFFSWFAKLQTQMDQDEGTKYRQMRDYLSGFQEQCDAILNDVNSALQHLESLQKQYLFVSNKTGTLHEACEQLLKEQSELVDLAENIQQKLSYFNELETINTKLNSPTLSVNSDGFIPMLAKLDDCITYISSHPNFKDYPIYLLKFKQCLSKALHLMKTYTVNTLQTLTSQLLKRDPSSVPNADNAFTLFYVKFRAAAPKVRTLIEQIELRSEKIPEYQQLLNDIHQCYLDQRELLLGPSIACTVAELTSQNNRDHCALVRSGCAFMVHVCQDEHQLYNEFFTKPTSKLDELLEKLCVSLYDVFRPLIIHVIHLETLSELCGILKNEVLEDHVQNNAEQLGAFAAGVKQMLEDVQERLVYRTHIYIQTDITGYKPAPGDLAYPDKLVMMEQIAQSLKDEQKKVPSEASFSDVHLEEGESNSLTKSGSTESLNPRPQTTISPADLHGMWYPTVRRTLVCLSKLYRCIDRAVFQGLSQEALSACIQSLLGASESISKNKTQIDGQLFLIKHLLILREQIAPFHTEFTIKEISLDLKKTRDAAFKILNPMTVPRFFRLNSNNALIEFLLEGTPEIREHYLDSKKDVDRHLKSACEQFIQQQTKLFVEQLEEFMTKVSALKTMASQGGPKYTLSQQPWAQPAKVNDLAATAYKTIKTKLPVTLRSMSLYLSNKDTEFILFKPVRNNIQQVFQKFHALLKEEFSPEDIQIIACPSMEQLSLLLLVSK
Sequence of UniProt P53621 (P53621 whole entry, looked up): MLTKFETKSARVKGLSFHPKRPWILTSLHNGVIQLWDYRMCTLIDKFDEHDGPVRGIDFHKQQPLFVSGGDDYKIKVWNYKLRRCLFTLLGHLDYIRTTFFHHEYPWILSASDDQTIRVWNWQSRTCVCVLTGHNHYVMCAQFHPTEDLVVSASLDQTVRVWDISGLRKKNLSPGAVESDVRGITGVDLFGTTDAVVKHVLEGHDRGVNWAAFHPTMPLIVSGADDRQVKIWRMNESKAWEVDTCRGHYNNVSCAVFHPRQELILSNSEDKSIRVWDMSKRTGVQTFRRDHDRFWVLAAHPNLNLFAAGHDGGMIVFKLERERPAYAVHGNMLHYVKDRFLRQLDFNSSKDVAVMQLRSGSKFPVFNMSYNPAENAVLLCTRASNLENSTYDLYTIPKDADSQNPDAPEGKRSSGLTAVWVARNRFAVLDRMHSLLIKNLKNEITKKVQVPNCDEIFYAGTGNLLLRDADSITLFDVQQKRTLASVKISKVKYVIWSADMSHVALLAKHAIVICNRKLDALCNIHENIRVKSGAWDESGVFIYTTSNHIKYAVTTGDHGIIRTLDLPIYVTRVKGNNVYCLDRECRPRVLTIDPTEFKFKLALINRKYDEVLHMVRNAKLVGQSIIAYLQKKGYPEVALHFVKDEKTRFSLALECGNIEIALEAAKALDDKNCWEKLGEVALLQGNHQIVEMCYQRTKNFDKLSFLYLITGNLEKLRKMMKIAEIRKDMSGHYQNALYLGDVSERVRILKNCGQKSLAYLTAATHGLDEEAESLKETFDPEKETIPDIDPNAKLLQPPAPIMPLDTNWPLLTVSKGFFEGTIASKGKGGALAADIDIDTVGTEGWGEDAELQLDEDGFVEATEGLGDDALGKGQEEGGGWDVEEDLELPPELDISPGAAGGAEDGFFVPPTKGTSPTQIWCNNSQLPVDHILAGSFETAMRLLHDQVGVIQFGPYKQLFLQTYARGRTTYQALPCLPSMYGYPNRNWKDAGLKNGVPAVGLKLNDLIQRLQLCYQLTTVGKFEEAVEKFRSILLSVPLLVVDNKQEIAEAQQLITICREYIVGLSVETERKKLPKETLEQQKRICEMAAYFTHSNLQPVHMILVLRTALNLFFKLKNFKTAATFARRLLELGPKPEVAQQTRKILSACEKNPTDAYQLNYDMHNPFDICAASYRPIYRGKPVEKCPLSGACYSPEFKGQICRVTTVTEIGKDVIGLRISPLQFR
Sequence of UniProt Q14790 (Q14790 whole entry, looked up): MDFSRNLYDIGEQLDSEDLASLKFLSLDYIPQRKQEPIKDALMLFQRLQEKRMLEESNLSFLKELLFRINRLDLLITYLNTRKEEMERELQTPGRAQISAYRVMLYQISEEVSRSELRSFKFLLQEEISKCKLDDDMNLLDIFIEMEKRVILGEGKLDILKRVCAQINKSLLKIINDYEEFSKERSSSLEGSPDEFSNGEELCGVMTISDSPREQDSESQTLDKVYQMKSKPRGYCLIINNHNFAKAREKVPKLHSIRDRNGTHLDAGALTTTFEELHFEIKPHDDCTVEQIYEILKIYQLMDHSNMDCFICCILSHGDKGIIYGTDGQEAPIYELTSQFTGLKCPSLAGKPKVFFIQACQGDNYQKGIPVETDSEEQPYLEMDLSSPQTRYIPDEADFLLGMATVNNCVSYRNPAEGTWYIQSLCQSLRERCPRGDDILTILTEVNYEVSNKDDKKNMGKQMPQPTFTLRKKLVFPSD
Sequence of UniProt Q9H9Q2 (Q9H9Q2 whole entry, looked up): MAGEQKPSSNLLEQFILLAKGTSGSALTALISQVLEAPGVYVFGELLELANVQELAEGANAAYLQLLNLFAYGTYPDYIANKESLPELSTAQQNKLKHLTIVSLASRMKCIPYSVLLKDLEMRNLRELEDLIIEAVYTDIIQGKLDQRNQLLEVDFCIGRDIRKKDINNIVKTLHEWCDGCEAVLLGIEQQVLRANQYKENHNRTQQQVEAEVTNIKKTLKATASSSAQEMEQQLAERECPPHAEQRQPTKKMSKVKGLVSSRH
Sequence of UniProt P51790 (P51790 whole entry): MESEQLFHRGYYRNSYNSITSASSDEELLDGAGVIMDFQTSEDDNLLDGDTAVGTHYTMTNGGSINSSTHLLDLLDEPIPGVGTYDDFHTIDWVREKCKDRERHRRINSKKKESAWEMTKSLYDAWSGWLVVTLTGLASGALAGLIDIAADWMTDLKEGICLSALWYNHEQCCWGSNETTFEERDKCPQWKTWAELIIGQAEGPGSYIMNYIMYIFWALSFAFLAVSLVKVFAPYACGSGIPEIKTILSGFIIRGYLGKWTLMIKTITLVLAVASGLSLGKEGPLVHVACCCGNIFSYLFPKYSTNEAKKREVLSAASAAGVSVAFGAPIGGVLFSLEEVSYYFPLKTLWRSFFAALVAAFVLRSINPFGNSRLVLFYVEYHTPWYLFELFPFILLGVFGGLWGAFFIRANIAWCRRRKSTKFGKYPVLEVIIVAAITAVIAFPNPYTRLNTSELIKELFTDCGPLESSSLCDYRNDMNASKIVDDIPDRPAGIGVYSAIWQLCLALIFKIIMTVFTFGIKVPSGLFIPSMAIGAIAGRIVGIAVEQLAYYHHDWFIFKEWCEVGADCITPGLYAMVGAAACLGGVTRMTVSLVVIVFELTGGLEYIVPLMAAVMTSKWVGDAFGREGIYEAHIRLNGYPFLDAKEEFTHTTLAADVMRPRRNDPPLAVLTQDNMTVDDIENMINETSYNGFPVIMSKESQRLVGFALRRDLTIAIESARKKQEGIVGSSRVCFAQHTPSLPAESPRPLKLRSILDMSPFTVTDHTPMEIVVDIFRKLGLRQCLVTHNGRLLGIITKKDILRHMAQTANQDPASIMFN
Sequence of UniProt Q9BX70 (Q9BX70 whole entry, looked up): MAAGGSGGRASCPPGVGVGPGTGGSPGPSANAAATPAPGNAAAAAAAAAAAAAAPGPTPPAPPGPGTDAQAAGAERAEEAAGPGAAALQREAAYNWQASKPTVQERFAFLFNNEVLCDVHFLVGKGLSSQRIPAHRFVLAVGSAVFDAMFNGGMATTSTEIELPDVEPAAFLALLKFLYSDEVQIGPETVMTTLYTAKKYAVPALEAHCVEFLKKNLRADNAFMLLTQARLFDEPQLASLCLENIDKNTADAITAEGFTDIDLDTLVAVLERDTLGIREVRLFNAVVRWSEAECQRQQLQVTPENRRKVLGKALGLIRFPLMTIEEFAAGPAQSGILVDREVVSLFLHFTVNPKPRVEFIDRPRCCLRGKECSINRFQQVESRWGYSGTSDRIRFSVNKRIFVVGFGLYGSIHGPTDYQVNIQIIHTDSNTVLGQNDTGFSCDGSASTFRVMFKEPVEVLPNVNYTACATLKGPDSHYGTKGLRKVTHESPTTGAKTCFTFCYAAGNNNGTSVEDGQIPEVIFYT
Sequence of UniProt Q99439 (Q99439 whole entry, looked up): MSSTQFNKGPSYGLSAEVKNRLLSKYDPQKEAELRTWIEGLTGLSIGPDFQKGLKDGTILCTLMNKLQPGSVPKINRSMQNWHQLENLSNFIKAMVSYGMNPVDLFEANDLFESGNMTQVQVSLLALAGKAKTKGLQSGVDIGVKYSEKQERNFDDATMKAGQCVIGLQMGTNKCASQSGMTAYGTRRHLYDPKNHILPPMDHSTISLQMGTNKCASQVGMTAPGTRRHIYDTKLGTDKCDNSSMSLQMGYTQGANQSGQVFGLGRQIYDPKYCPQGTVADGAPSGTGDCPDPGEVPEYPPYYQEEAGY
Sequence of UniProt P23528 (P23528 whole entry, looked up): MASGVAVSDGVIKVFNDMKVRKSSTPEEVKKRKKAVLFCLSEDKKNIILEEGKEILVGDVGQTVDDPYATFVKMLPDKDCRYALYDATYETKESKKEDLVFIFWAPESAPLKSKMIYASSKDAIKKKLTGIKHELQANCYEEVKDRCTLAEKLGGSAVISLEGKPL

Target | probe-labelled cysteine peptide fold change (10 µM) | probe-labelled cysteine peptide fold change (50 µM)
CCNK_O75909_99_YVTGACCLFLAGK (UniProt O75909) | 0.1 | 0.32
CNN2_Q99439_61_DGTILCTLMNK (UniProt Q99439) | 0.00655 | 0.0892
CDYL_Q9Y232_571_MELEQANERECEVLK (UniProt Q9Y232) | -0.0968 | -0.0996
BTBD2_Q9BX70_241_LFDEPQLASLCLENIDK (UniProt Q9BX70) | 0.22 | 0.0147
COPS7B_Q9H9Q2_157_NQLLEVDFCIGR (UniProt Q9H9Q2) | -0.0213 | -0.0864
COPA_P53621_1148_KILSACEK (UniProt P53621) | -0.616 | -0.459
BZW2_Q9Y6E2_97_MTNHCVFSANEDHETIR (UniProt Q9Y6E2) | 0.0541 | -0.0628
CNOT4_O95628_175_AIQCVNNVVVDGR (UniProt O95628) | 0.0992 | 0.172
CASP8_Q14790_345_CPSLAGKPK (UniProt Q14790) | -0.0611 | -0.0798
COG3_Q96JB2_363_ELLLGPSIACTVAELTSQNNRDHCALVR (UniProt Q96JB2) | -0.436 | 0.793
CAMK2G_Q13555_7_ATTATCTR (UniProt Q13555) | 0.042 | -0.225
CLCN3_P51790_733_VCFAQHTPSLPAESPRPLK (UniProt P51790) | 0.0602 | 0.0245
CNOT8_Q9UFF9_148_HEEEGIDTLHFAELLMTSGVVLCDNVK (UniProt Q9UFF9) | 0.648 | 0.338
CCT5_P48643_181_VVNSCHR (UniProt P48643) | 0.109 | 0.0213
CHKB_Q9Y259_85_CSLPDHLPSVGEEPREVLLR (UniProt Q9Y259) | -0.301 | -0.0104
CFL1_P23528_139_KLTGIKHELQANCYEEVK (UniProt P23528) | -0.632 | -0.503
CCAR1_Q8IX12_937_DLLMAFVYFDQSHCGYLLEK (UniProt Q8IX12) | 0.653 | 0.739
